# SARS PLpro yeast – qHTS of Yeast-based Assay for SARS-CoV PLP; S. cerevisiae expressing SARS-CoV PLpro, growth rescue; AID 485353, 2010; Potency, µM (highest dose often 32.9 µM), without a hit: top-dose activity, positive = growth rescue, most hits filed as activators; hit rate 0.19% among 330,000; note: potency is the fitted concentration of half-maximal effect; 0% is about no effect; nearly all actives have a fitted effect of over 55% in size
# Cycloheximide cs – Cycloheximide Counterscreen for Small Molecule Inhibitors of Shiga Toxin. hit rate 12% among 300,000. max response, %. AID 2314, 2010. cell reporter, cycloheximide protein synthesis inhibition counterscreen; in the data active = max response mostly above about 13%, no sharp cut-off; inactive = mostly below about 14%; note: read at 38.3 µM for the half of the compounds with a filed dose; 0% is about no effect
# NS1 function inh – qHTS Assay for Inhibitors of Influenza NS1 Protein Function. hit rate 0.4% among 270,000. Potency, µM (highest dose often 46.1 µM), inactives show at the highest dose activity, positive = more growth; note: potency is the fitted concentration of half-maximal effect; actives are rising curves; nearly all actives have a fitted effect of over 50% in size
#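 Recovery from NS1-induced slow growth read by OD600 in budding yeast switched to galactose assay medium (pH 6.0, -URA) at 1:100 dilution. Compound 23 nl per well; the matching strain lacking NS1 serves as control.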
# Shiga toxin inh – A qHTS for Small Molecule Inhibitors of Shiga Toxin. hit rate 9.2% among 290,000. inhibition, % at 38.7 µM. AID 2315, 2010. Vero cells, Shiga toxin protein synthesis inhibition reporter; in the data active = inhibition mostly above about 28%, no sharp cut-off; inactive = mostly below about 43%; note: 0% is about no effect
# Numbers without * were called inactive; ? = inconclusive; / = not tested or not shown; [ ] = another dose, or the depositor's remark. Shown are actives, neighbours in structure and some others; about 12% of the full set was active somewhere. Unless noted, calls come from the whole dose curve.
SMILES,SARS PLpro yeast,Cycloheximide cs,NS1 function inh,Shiga toxin inh
O=C(c1ccc(Cl)c([N+](=O)[O-])c1)N1CCN(Cc2ccc3c(c2)OCO3)CC1,0.3%,-2.1,2.7%,-5.5
O=S(=O)(Nc1cccc2ccccc12)c1cccc2ccccc12,/,-5.0,/,4.4
O=C(NC1CCCCCC1)C(=S)NCc1ccccc1,-1.0%,39.5*,-8.4%,61.9*
CCc1c(C)nc2ncnn2c1Nc1ccc(C(C)=O)cc1,-4.8%,45.9*,9.9%,108.8*
CCOc1ccccc1-c1nnc(CS(=O)(=O)c2ccccc2)o1,3.1%,6.1,2.6%,-5.4
CCCCN(C)C(=O)c1cc2c(s1)-c1ccccc1S(=O)(=O)C2,-0.4%,20.9*,-4.9%,45.1
O=C(Nc1ccc(C(=O)N2CCCC2)cc1)c1ccc2c(c1)OCO2,-6.1%,27.1*,-1.3%,36.0
O=C(Nc1ccc(N2CCOCC2)cc1)C1CC(O)CN1S(=O)(=O)c1ccc(Cl)cc1 (stereo not given),-2.1%,17.9,/,30.1
C/C(=N\NC(=O)c1c(Br)c(C)nn1C)c1ccc(NC(=O)C(C)Oc2ccc(Cl)cc2C)cc1 (stereo not given),2.4%,-1.6,6.2%,-11.0
N[C@@H](Cc1cc(CP(=O)(O)O)cc(-c2ccccc2Cl)c1)C(=O)O,/,5.6,/,24.3
CCCC(=O)c1ccc(-c2ccccc2)cc1,-1.8%,28.3*,-15.5%,84.3*
COc1cc2[nH]c(-c3cccc(F)c3)cc(=O)c2cc1OC,-16.0%,-2.6,-21.4%,-14.3
Cc1ccc(C(=O)Sc2cccccc2=O)cc1,-12.0%,77.8*,-78.0%,134.9*
COc1ccc(OC)c(NC(=O)CSc2nc3ccccc3c(=O)n2CCNC(C)=O)c1,-1.0%,-0.7,-23.9%,-0.8
COc1ccc2[nH]c(O)c(N=O)c2c1,?,0.8,-4.5%,-7.8
COc1ccc(C(CC(=O)Nc2ccc(C)cn2)N2Cc3ccccc3C2=O)cc1 (stereo not given),0.4%,0.6,-7.2%,4.7
CCOc1ccc(NC(=O)CN2CCC(n3cnc4cc(F)ccc43)CC2)cc1,-0.1%,-1.3,/,-9.8
CC(C)(C)NC(=O)CSc1nnnn1C(C)(C)C,-4.5%,24.6*,-0.8%,31.6*
CC(=O)Nc1nnc(-c2ccc3c(c2)CCCC3)o1,-14.4%,46.4*,-67.5%,65.2*
COC(=O)/C=C/c1ccc2c(c1)OCO2,-0.7%,22.1*,/,83.4*
COC(=O)C1CCN(C(=O)CSc2nc3ccc(OC)cc3[nH]2)CC1,0.9%,4.4,/,-9.4
CCOC(=O)c1sc(NC(=O)c2cc3ccccc3o2)nc1C,-3.0%,39.7*,/,60.6*
COc1ccc(S(=O)(=O)N(C)C)cc1NC(=O)Cc1ccc(S(=O)(=O)N2CCOCC2)s1,-5.8%,/,/,/
CC(C)c1ccc(/C=N/NC(=O)CC(=O)NC2CCCCC2)cc1,0.3%,-6.2,4.2%,25.0
Cc1cc(C)c(S(=O)(=O)N2CCC(C(=O)NCc3ccc(Cl)cc3Cl)CC2)c(C)c1,-22.7%,-2.3,-135.5%,-13.2
SMILES,SARS PLpro yeast,Cycloheximide cs,NS1 function inh,Shiga toxin inh
CCOc1ccc(/C(O)=C2/C(=O)C(=O)N(c3nc(C)c(C)s3)C2c2ccco2)cc1 (stereo not given),-5.3%,17.5*,-50.2%,122.9*
O=c1[nH]c(=O)n(CCC2=CCCCC2)c(O)c1C=Nc1cccc(F)c1,-1.6%,7.7,-6.4%,-17.6
O=C(NN=C1CCCCC1)Nc1ccccc1Cl,6.0%,/,/,/
O=C(NCc1ccccc1)c1n[nH]nc1-c1ccccc1O,1.3%,18.0*,-2.5%,50.2
Cc1nc(CN(C)C(=O)c2cc(COc3c(F)cccc3F)on2)cs1,0.8%,9.7,-3.1%,13.4
O=C(Cn1nc(-c2ccccc2)c2ccccc2c1=O)Nc1ccc(O)cc1,0.0%,6.7,7.1%,-7.1
O=C(Nc1ccc(OCC(=O)N2CCOCC2)cc1)Nc1cccc(Cl)c1,-0.9%,14.0*,-0.6%,39.2*
CCOC(=O)C(C)Sc1ncc(-c2ccccc2)cn1 (stereo not given),0.0%,58.0*,/,70.2*
CC(NC(=O)c1ccco1)c1nc(-c2ccc(C(C)(C)C)cc2)no1 (stereo not given),-5.0%,15.2,-7.1%,49.0*
COc1ccc(NC(=O)CCc2nc3ccccc3s2)c(OC)c1,1.3%,12.3,2.2%,9.8
Cc1cccc(-c2noc(CN(C)C(=O)c3ccco3)n2)c1,0.5%,30.3*,-3.9%,154.0*
CCOC(=O)C1(CC2CCCCO2)CCN(Cc2cc(F)ccc2-n2cccn2)CC1 (stereo not given),-1.0%,26.7*,0.8%,72.0
Cc1cccc(C)c1NC(=O)C(c1ccccc1)N1CCC1=O (stereo not given),-7.3%,-4.0,10.7%,-10.6
O=CN1CCN(C(C(=O)NC2CCCCC2)c2cc3c(cc2[N+](=O)[O-])OCO3)CC1 (stereo not given),1.8%,13.5,/,-7.4
COc1cc(C2Nc3ccccc3C(=O)N2c2ccccc2OC)ccc1O (stereo not given),-3.4%,6.0,-1.8%,18.3
O=C(Nc1cccc(O)c1)c1ccc(NC(=O)C2CCCO2)cc1 (stereo not given),-3.0%,47.4*,-5.4%,110.0*
CCOC(=O)c1ccc2c(c1)nc(-c1ccccn1)n2CC,0.9%,61.3*,-14.3%,106.5*
CC(=O)Nc1ccc(S(=O)(=O)NC2CCS(=O)(=O)C2)cc1Cl (stereo not given),1.5%,-2.1,3.6%,-9.0
Cc1cccc(C(=O)C2CCN(S(=O)(=O)c3cccc(C(=O)O)c3)CC2)c1,9.4%,-7.7,3.8%,-2.4
CC(=O)NCCc1nc2ccccc2n1Cc1cc(C)ccc1C,0.9%,5.9,-1.9%,-4.7
O=C(CNC(=S)NC(=O)c1cccc([N+](=O)[O-])c1)c1ccccc1,11.5%,4.4,11.8%,-4.9
COC(=O)CCC(=O)COc1ccc(OC)cc1C#N,2.8%,22.9*,-6.3%,40.3
CC(C)(C)c1ccc(C(=O)n2cnc3ccccc32)cc1,-5.2%,29.9*,-49.8%,63.8*
Cc1ccc(C(=O)Nc2ncc(Cc3ccc(F)cc3)s2)o1,0.1%,41.4*,-6.3%,156.4*
O=C(Cc1ccccc1)N1CCN(C(=O)c2ccco2)CC1,11.3%,0.1,-10.9%,-0.6
SMILES,SARS PLpro yeast,Cycloheximide cs,NS1 function inh,Shiga toxin inh
O=C(N/N=C/c1ccncc1)c1ccc(OCc2ccccc2)cc1,-0.5%,0.8,0.9%,24.8
Clc1ccccc1-c1nnc(CNC2CC2)o1,1.3%,15.1,/,19.5
O=C1C2C(c3ccccc3)C=CC(c3ccccc3)C2C(=O)N1c1ccccn1 (stereo not given),-5.8%,1.8,-28.9%,-6.6
CC1CCC/C(=C\Nc2ccc(C(=O)O)c(O)c2)C1=O (stereo not given),0.6%,38.0*,-1.6%,81.8*
O=C(Cn1cc(SCc2cccc(Cl)c2)c2ccccc21)N1CCOCC1,-4.4%,48.5*,2.8%,26.9
C/C(=N\NC(=O)c1c(Cl)cnn1C)c1cccc(NC(=O)COc2ccccc2)c1,-5.6%,16.4*,-2.4%,23.7
CC(C)(C)OC(=O)N1CCC(NC(=O)c2[nH]cnc2C(=O)Nc2cccc(Cl)c2)CC1,-1.0%,/,/,/
CN(CC(=O)NCCCc1ccccc1)Cc1ccc(Br)cc1,0.9%,-3.9,-10.4%,-2.8
O=C(O)Cn1c(-c2ccccn2)nc2ccccc21,6.0%,31.5*,-19.4%,46.0*
C1=C(CCNc2ncnc3nc[nH]c23)CCCC1,25.1%,36.7*,-52.6%,38.5*
O=C(NC1CC1)C1=C[C@@H](c2c[nH]c3ccccc23)C[C@@H](OCc2ccc(CO)cc2)O1,-0.1%,0.5,-6.7%,3.0
